# Columns and labels:
# Test in all cases: DAPPL (digital affinity profiling via proximity ligation, sequencing); 10 mM Tris-HCl pH 7.5, 50 mM NaCl, 1 mM DTT, 4% glycerol, room temperature, 30 min; GST-TFs on glutathione beads, 16-mer random dsDNA library, 0.1% formaldehyde crosslink after washing; high values mean tight binding
# FEV = target: T1, FEV (Homo sapiens, UniProt Q99581 1-238); conditions: protein: recombinant; tags: N-terminal GST; dsDNA, one strand shown
# T1 sequence: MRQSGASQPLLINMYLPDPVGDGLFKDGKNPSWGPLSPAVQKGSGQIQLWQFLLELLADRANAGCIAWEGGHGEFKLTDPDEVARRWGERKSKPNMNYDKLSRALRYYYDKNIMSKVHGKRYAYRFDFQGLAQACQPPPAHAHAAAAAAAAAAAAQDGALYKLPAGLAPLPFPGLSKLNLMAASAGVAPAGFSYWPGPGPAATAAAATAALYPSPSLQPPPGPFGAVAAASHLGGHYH
# Outline: (§1)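 Beads coated with glutathione captured GST-fused human transcription factors that had been expressed in yeast, and the factors were then given DNA barcodes and pooled with a tag-only sample. The pools were incubated with 200 nmole of a random double-stranded 16-mer DNA library in Tris/NaCl/DTT/glycerol buffer for 30 min at room temperature, washed, crosslinked with 0.1% formaldehyde and proximity-ligated with BsaI/T4 ligase at 37 °C for 1 h. PCR amplification and Illumina NextSeq500 sequencing came last. Binding signal is each hexamer's read frequency for a factor divided by its frequency for the tag-only sample.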
# ETV5 = ETV5 (Homo sapiens, UniProt P41161 1-510); conditions: protein: recombinant; tags: N-terminal GST; dsDNA, one strand shown
# Outline: as §1
# HSF1 = HSF1 (Homo sapiens, UniProt Q00613 1-529); conditions: protein: recombinant; tags: N-terminal GST; chain copies: 3; dsDNA, one strand shown
# Outline: as §1
# SPIC = target: T2, SPIC (Homo sapiens, UniProt Q8N5J4 1-248); conditions: protein: recombinant; tags: N-terminal GST; dsDNA, one strand shown
# T2 sequence: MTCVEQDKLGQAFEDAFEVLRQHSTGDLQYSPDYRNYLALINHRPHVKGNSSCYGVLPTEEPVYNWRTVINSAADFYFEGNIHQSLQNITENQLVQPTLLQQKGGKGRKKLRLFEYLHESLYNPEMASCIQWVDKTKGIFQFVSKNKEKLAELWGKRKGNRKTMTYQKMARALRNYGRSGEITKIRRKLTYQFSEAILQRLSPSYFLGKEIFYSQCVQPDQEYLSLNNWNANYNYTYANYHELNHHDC
# Outline: as §1
# ELF4 = ELF4 (Homo sapiens, UniProt Q99607 1-663); conditions: protein: recombinant; tags: N-terminal GST; dsDNA, one strand shown
# Outline: as §1
# ELK4 = target: T3, ELK4 (Homo sapiens, UniProt P28324-2 1-405); conditions: protein: recombinant; tags: N-terminal GST; dsDNA, one strand shown
# T3 sequence: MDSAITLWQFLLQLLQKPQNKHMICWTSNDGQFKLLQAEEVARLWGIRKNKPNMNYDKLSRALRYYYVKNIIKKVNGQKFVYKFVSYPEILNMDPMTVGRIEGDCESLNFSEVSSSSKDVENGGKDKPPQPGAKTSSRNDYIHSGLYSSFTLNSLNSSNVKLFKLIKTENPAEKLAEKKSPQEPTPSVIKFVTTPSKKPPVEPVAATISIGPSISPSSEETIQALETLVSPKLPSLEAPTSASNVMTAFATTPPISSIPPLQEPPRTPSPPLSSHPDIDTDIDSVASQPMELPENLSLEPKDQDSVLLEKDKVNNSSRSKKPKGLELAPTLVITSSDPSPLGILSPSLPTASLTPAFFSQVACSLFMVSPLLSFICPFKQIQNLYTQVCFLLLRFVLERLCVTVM
# Outline: as §1
# ETV2 = target: T4, ETV2 (Homo sapiens, UniProt O00321 1-342); conditions: protein: recombinant; tags: N-terminal GST; dsDNA, one strand shown
# T4 sequence: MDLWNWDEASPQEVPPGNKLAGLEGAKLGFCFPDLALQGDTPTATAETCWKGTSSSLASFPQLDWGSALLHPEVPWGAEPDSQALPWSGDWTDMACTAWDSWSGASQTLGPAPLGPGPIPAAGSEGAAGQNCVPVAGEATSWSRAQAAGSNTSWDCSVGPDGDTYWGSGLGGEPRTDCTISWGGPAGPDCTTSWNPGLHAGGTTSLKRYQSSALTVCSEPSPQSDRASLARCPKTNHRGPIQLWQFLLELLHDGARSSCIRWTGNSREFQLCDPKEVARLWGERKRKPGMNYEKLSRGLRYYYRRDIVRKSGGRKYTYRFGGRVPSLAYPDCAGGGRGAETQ
# Outline: as §1
# ELF3 = target: T5, ELF3 (Homo sapiens, UniProt P78545 1-371); conditions: protein: recombinant; tags: N-terminal GST; dsDNA, one strand shown
# T5 sequence: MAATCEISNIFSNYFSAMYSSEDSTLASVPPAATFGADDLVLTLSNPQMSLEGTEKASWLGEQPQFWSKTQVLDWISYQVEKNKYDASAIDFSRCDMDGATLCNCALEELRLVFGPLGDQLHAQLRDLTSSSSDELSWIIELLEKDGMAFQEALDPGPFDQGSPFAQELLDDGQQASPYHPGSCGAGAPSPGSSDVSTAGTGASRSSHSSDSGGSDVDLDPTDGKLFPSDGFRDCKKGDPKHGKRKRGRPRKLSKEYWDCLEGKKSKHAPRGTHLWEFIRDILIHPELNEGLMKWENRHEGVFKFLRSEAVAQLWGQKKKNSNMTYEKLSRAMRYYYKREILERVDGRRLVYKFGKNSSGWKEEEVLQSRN
# Outline: as §1
# CRX = CRX (Homo sapiens, UniProt O43186 1-299); conditions: protein: recombinant; tags: N-terminal GST; dsDNA, one strand shown
# Outline: as §1
# ETV1 = ETV1 (Homo sapiens, UniProt P50549 1-477); conditions: protein: recombinant; tags: N-terminal GST; dsDNA, one strand shown
# Outline: as §1
# ERF = target: T6, ERF (Homo sapiens, UniProt P50548 1-548); conditions: protein: recombinant; tags: N-terminal GST; dsDNA, one strand shown
# T6 sequence: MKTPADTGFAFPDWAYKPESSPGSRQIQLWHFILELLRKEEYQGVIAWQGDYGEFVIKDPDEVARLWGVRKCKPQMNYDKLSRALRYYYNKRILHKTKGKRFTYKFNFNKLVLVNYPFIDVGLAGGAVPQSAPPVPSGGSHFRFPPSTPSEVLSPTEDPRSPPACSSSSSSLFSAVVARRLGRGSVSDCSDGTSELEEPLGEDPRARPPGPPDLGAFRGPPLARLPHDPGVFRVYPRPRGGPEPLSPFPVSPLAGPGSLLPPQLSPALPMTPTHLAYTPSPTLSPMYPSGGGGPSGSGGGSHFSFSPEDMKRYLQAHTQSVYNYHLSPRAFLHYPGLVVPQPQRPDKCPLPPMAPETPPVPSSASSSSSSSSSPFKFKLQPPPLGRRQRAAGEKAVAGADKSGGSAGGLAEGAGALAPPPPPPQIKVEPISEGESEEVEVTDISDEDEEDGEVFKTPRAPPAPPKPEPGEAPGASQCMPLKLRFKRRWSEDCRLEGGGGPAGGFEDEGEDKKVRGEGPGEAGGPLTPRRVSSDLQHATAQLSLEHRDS
# Outline: as §1
# ETV3L = target: T7, ETV3L (Homo sapiens, UniProt Q6ZN32 1-361); conditions: protein: recombinant; tags: N-terminal GST; dsDNA, one strand shown
# T7 sequence: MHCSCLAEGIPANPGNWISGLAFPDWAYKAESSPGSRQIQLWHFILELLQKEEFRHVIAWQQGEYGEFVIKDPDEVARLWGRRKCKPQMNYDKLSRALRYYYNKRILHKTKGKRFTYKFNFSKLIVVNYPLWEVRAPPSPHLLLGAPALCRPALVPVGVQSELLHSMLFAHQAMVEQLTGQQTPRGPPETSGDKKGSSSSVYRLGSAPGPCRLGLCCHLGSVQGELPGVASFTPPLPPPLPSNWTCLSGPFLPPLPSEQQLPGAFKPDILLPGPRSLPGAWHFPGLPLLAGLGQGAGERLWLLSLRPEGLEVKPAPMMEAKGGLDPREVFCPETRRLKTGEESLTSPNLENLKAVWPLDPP
# Outline: as §1
# ETS2 = target: T8, ETS2 (Homo sapiens, UniProt P15036 1-469); conditions: protein: recombinant; tags: N-terminal GST; dsDNA, one strand shown
# T8 sequence: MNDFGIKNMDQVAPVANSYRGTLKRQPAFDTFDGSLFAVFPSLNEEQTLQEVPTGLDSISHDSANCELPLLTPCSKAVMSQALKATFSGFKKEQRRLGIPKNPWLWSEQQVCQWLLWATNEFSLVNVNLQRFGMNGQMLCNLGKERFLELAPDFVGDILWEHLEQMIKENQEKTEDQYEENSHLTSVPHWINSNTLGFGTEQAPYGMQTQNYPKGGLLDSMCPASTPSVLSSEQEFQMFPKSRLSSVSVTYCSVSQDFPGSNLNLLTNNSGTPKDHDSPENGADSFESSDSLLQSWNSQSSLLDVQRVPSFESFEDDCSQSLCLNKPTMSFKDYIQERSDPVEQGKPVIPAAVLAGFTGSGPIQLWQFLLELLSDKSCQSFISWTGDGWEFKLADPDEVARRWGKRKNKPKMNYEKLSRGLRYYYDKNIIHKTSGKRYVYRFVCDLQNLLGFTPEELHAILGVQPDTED
# Outline: as §1
# SPDEF = target: T9, SPDEF (Homo sapiens, UniProt O95238 1-335); conditions: protein: recombinant; tags: N-terminal GST; dsDNA, one strand shown
# T9 sequence: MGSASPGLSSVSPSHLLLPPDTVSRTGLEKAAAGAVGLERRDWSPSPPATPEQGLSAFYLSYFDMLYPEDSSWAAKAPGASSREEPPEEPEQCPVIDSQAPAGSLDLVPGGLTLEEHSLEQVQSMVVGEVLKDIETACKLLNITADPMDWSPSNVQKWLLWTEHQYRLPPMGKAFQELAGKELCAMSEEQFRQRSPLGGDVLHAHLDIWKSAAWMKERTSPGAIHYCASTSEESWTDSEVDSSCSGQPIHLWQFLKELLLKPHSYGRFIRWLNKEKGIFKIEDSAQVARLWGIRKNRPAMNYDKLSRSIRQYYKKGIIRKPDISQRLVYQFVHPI
# Outline: as §1
# ETV7 = target: T10, ETV7 (Homo sapiens, UniProt Q9Y603 1-341); conditions: protein: recombinant; tags: N-terminal GST; dsDNA, one strand shown
# T10 sequence: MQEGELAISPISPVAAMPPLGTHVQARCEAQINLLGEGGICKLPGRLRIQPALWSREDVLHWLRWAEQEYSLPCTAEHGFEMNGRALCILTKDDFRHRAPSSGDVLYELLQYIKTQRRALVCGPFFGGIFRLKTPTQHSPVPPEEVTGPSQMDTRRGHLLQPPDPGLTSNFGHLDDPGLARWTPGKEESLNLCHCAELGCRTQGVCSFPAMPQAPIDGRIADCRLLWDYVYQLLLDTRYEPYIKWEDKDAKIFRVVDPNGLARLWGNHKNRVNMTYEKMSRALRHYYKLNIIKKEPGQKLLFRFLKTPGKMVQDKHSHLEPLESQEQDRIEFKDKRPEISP
# Outline: as §1
# ELF5 = target: T11, ELF5 (Homo sapiens, UniProt Q9UKW6-2 1-255); conditions: protein: recombinant; tags: N-terminal GST; dsDNA, one strand shown
# T11 sequence: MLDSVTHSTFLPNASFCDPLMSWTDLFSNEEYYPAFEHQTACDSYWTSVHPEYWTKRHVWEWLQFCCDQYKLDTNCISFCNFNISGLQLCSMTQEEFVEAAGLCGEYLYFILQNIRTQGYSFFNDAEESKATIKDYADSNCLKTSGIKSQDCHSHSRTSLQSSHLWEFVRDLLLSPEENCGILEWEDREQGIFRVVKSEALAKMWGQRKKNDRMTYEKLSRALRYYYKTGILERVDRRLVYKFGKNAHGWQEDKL
# Outline: as §1
# ETV3 = target: T12, ETV3 (Homo sapiens, UniProt P41162-2 1-143); conditions: protein: recombinant; tags: N-terminal GST; dsDNA, one strand shown
# T12 sequence: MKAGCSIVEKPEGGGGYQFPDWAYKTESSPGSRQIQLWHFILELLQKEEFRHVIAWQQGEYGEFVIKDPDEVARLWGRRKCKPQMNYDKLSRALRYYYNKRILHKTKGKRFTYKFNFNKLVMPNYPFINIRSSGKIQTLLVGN
# Outline: as §1
# ETV6 = ETV6 (Homo sapiens, UniProt P41212 1-452); conditions: protein: recombinant; tags: N-terminal GST; dsDNA, one strand shown
# Outline: as §1
# Sequence of ETV6 (P41212 whole entry): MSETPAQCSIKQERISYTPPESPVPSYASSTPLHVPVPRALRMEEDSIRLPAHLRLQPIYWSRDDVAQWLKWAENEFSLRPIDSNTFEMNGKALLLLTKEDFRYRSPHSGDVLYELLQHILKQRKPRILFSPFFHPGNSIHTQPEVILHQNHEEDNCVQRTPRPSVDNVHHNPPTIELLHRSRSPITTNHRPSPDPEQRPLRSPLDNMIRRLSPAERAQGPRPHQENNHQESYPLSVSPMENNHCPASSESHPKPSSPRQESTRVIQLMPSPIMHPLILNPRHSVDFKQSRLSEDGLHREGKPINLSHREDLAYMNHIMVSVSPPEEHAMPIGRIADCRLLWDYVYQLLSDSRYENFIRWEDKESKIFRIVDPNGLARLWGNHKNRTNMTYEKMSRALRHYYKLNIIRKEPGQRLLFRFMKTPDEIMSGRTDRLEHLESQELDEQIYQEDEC
# Sequence of ETV5 (P41161 whole entry): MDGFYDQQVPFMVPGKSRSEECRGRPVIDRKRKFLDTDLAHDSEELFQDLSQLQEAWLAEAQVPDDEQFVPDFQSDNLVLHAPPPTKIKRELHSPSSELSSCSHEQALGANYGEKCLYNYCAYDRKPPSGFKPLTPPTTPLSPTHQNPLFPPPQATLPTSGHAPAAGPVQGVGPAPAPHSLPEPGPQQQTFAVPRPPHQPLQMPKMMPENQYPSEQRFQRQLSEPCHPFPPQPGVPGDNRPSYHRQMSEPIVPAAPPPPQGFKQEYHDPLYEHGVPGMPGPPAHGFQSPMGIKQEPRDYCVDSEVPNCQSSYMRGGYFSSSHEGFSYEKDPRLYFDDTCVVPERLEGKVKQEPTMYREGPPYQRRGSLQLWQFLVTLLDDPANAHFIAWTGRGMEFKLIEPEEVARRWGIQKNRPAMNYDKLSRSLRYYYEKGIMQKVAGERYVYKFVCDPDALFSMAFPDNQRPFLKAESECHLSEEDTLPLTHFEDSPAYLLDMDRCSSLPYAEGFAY
# Sequence of ELF4 (Q99607 whole entry): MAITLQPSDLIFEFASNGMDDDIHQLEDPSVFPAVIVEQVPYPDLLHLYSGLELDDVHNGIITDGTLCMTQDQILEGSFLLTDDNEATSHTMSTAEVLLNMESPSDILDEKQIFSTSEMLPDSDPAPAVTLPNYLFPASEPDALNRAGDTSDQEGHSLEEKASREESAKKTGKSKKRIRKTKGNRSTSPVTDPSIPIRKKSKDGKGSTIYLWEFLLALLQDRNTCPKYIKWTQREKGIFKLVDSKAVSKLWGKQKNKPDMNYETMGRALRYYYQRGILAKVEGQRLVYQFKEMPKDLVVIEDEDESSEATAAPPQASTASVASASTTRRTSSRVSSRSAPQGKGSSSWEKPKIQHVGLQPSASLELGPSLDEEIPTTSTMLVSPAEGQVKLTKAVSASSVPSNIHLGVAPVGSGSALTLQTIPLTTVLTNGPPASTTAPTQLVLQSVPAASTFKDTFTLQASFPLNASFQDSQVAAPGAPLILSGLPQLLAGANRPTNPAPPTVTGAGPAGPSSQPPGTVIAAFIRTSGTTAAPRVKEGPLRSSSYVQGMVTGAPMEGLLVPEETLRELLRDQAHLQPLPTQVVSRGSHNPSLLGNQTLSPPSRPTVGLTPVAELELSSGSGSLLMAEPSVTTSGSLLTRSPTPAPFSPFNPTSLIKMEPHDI
# Sequence of CRX (O43186 whole entry): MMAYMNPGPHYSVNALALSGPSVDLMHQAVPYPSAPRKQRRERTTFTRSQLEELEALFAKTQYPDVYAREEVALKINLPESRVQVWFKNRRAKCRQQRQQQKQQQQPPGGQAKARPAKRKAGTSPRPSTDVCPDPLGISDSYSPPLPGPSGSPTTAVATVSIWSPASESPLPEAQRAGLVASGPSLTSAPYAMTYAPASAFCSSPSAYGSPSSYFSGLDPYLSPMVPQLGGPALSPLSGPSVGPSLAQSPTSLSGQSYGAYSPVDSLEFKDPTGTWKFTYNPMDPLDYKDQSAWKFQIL
# Sequence of ETV1 (P50549 whole entry): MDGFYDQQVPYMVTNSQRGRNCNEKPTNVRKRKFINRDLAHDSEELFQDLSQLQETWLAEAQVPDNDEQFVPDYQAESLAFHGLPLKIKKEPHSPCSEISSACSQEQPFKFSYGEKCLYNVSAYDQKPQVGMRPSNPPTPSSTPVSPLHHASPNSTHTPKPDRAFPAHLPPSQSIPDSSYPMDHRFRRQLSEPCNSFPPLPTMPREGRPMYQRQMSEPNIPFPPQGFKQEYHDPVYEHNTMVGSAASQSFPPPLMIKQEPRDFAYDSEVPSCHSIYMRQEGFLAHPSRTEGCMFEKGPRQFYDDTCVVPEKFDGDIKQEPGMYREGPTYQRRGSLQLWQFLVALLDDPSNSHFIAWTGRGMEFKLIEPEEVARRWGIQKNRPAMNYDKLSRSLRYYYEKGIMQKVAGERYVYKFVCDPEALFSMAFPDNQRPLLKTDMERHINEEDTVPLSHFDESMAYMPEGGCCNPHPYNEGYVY
# Sequence of HSF1 (Q00613 whole entry): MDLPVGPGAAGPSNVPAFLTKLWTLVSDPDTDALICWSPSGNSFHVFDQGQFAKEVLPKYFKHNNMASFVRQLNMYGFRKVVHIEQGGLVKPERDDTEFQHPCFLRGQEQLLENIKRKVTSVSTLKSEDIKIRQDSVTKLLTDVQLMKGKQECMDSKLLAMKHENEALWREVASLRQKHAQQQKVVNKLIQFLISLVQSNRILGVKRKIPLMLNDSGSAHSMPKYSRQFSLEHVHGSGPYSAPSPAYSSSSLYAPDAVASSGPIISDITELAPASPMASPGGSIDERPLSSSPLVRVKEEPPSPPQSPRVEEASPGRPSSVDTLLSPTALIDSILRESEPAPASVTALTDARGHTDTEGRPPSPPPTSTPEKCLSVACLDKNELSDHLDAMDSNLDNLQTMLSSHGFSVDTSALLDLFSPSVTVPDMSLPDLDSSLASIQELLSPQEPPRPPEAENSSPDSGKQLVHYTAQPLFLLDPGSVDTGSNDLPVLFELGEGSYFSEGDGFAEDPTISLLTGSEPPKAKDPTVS
sequence,measurement,setting,value
GCGATG,binding signal,FEV,"1.22 fold enrichment (6-mer frequency, TF over GST control)"
same,binding signal,ETV5,"1.25 fold enrichment (6-mer frequency, TF over GST control)"
same,binding signal,HSF1,"1.08 fold enrichment (6-mer frequency, TF over GST control)"
same,binding signal,SPIC,"1.07 fold enrichment (6-mer frequency, TF over GST control)"
same,binding signal,ELF4,"1.21 fold enrichment (6-mer frequency, TF over GST control)"
same,binding signal,ELK4,"1.2 fold enrichment (6-mer frequency, TF over GST control)"
same,binding signal,ETV2,"1.25 fold enrichment (6-mer frequency, TF over GST control)"
same,binding signal,ELF3,"1.26 fold enrichment (6-mer frequency, TF over GST control)"
same,binding signal,CRX,"1.03 fold enrichment (6-mer frequency, TF over GST control)"
same,binding signal,ETV1,"1.15 fold enrichment (6-mer frequency, TF over GST control)"
same,binding signal,ERF,"1.38 fold enrichment (6-mer frequency, TF over GST control)"
same,binding signal,ETV3L,"1.26 fold enrichment (6-mer frequency, TF over GST control)"
same,binding signal,ETS2,"1.35 fold enrichment (6-mer frequency, TF over GST control)"
same,binding signal,SPDEF,"1.29 fold enrichment (6-mer frequency, TF over GST control)"
same,binding signal,ETV7,"1.31 fold enrichment (6-mer frequency, TF over GST control)"
same,binding signal,ELF5,"1.17 fold enrichment (6-mer frequency, TF over GST control)"
same,binding signal,ETV3,"1.28 fold enrichment (6-mer frequency, TF over GST control)"
same,binding signal,ETV6,"1.18 fold enrichment (6-mer frequency, TF over GST control)"

# Reference: publication PMC7862700, “An all-to-all approach to the identification of sequence-specific readers for epigenetic DNA modifications on cytosine”
